Source: PubChem BioAssay AID651681 (Broad Institute, 2012)
The source made the active and inactive calls.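 Rule for the calls: active = compound with fitted CDK2 half-maximal potency at or below twice its top tested dose; inconclusive = flat curve near 30 to 70% inhibition, or poor fit; inactive = the rest.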

Target: Cyclin-dependent kinase 2 (Homo sapiens) + Cyclin-A2 (Homo sapiens) (UniProt P20248+P24941)
Assay: blockade of human CDK2 kinase activity – biochemical, dry powder, set 3, selectivity assay for Dyrk1A inhibitor project, dose response (AID 651681)
Settings: CDK2/cyclin A ADP-Glo luminescence, histone H1 peptide; series mostly up to 10 µM; inhibition: at the top concentration

Chain of Cyclin-dependent kinase 2 (Homo sapiens) + Cyclin-A2 (Homo sapiens) (P20248 whole entry, looked up, one chain of several): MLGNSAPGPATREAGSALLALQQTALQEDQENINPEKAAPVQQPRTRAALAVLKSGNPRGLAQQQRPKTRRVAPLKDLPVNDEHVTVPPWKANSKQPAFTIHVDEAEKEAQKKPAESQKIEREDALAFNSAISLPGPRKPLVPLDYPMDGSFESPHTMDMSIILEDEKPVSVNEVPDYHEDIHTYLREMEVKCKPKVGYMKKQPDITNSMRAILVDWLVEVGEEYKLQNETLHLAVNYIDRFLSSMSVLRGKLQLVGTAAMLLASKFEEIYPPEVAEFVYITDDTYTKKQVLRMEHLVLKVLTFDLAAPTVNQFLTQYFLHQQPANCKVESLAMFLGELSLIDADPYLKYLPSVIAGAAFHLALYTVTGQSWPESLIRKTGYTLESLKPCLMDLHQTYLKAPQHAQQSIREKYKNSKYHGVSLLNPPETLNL

inhibition, inactive:
CCOc1ccc2nc(NC(=O)C3CCCN(S(=O)(=O)c4cccc5cccnc45)C3)sc2c1 (centres undefined) -2.57%
Cc1ccccc1S(=O)(=O)Cc1ccc(C(=O)NC(C)c2ccc3c(c2)OCCO3)o1 (centres undefined) -2.08%
CCOc1ccc2nc(NC(=O)COc3ccc(Cl)c(OC)c3)sc2c1 1.54%
COc1ccc2nc(NC(=O)C3CCN(S(=O)(=O)c4ccc(C)cc4)CC3)sc2c1 -2.31%
